p53null 39C kill = qHTS Screen for Compounds that Selectively Target Cancer Cells with p53 Mutations: Cytotoxicity of p53 Null Cells at the Nonpermissive Temperature; H1299 p53-null (neo) cells, 39C, ATPlite viability, 24 h; hit rate 0.97% among 55,000; Potency, µM (highest dose often 46.1 µM), usual class: cytotoxic; AID 904, 2007; further: nearly all actives have a fitted effect of over 50% in size
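Concentration-response (up to 46 uM) was run for 24 h at the nonpermissive 39C on H1299-p53A138V or H1299-neo cells. ATP content was measured with ATPlite luminescence. AC50 values were Hill-modeled after normalizing between DMSO and 100 uM tamoxifen killing.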
S16 viability = Cell viability qHTS assay in S16 Pmp22-F2sN cells; S16 Pmp22-F2sN Schwann cells viability, CellTiter-Glo, 24 h; Potency, µM (series often up to 57.5 µM), most hits filed as cytotoxic; hit rate 0.48% among 43,000; AID 1508642, 2021; further: nearly all actives have a fitted effect of over 65% in size
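Rat S16 Schwann reporter line, 24 h treatment with library compounds delivered at 23 nL per well. Cell viability by CellTiter-Glo luminescence.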
PMP22 txn = Cell-based coincidence reporter assay to measure PMP22 gene transcription in S16 Pmp22-F2sN cells - Primary screen; S16 Pmp22-F2sN Schwann cells (luciferase reporters placed in the Pmp22 gene), FLuc/NLuc coincidence luminescence, 24 h; Potency, µM (highest dose often 57.5 µM), usual class: inhibitors; hit rate 2% among 43,000; AID 1508649, 2021; active means clear falling dose curves in both reporters; inconclusive means both reporters move, but less clearly or upward; inactive means either reporter flat; the % is the NLuc reporter signal
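Rat S16 Pmp22-F2sN cells, 500-1,000/well in phenol red-free DMEM + 10% FBS, compound-treated 24 h (37C, 5% CO2). Luminescence: FLuc read, Stop&Glo added, NLuc read.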
pS6 MEF inh = Acumen qHTS Assay for Inhibitors of the mTORC1 Signaling Pathway in MEF (Tsc2-/-, p53-/-) Cells: Sytravon; Tsc2-/- p53-/- MEF, phospho-rpS6 immunofluorescence/PI, 24 h; Potency, µM (highest dose often 38.3 µM), actives largely listed as inhibitors; hit rate 0.78% among 44,000; further: nearly all actives have a fitted effect of over 50% in size
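Immunofluorescence of rpS6 phosphorylation in Tsc2-/-, p53-/- MEFs after 24 h compound exposure, normalized to propidium iodide signal. Activity is expressed as % positive cells, thresholded with 7.5 nM rapamycin.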
p53null 32C kill = qHTS Screen for Compounds that Selectively Target Cancer Cells with p53 Mutations: Cytotoxicity of p53 Null Cells at the Permissive Temperature. H1299-neo p53 null cells, ATP luminescence, 24 h, 32C. Potency, µM (series often up to 46.1 µM), usual class: cytotoxic. hit rate 0.62% among 55,000; further: nearly all actives have a fitted effect of over 55% in size
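Cells lacking p53 (H1299-neo) are plated at 600 per well and allowed to settle overnight at 37C. Test compounds (up to 46 uM) are added and held 24 hours at 32C, then ATP is quantified by luminescence.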
NLuc saturating = Biochemical NLuc saturation counterscreen for small molecule modulators of PMP22 gene expression - Nano-Glo assay; hit rate 4% among 690; Potency, µM (series often up to 57.5 µM), most hits filed as inhibitors; Secreted NLuc enzyme (filtered S16 cell medium), Nano-Glo luminescence; shares compounds with PMP22 txn
NLuc Km counter = Biochemical coelenterazine-based NLuc counterscreen for small molecule modulators of PMP22 gene expression - Km assay; shares compounds with PMP22 txn; secreted NLuc enzyme, coelenterazine luminescence, Km conditions; Potency, µM (doses to about 57.5 µM), most hits filed as inhibitors; hit rate 5% among 690
FLuc ctr PMP22 = Biochemical FLuc counterscreen for small molecule modulators of PMP22 gene expression; 690 tested, under 10 active; shares compounds with PMP22 txn; AID 1508640, 2021; Potency, µM (titrated, usually from 57.5 µM), usual class: inhibitors; purified P. pyralis FLuc, luminescence, 10 min
Target sequence (P08659 whole entry, looked up): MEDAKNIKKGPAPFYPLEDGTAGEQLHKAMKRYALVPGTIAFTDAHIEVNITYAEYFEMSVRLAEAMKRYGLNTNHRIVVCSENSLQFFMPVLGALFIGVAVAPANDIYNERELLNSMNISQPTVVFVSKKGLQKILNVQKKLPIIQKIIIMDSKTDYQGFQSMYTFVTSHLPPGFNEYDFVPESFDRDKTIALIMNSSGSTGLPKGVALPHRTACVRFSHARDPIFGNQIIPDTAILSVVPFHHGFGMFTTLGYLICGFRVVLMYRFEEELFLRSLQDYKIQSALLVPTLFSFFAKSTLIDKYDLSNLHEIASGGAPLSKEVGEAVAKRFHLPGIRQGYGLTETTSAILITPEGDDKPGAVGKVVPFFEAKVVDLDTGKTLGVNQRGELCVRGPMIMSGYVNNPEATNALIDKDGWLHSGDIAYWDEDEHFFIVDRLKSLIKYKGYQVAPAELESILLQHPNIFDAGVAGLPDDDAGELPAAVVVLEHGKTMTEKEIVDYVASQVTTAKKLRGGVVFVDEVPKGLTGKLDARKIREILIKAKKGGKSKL
S16 F2sN tox cnf = Cell viability qHTS assay in S16 Pmp22-F2sN cells - Confirmatory screen | shares compounds with PMP22 txn | S16 Schwann cells viability, CellTiter-Glo ATP luminescence, 24 h | Potency, µM (top dose mostly 57.5 µM), usual class: cytotoxic | hit rate 7% among 690 | AID 1508641, 2021
PMP22 txn cnf = Cell-based coincidence reporter assay to measure PMP22 gene transcription in S16 Pmp22-F2sN cells - Confirmatory screen | S16 Schwann cells Pmp22-F2sN, dual luciferase, 24 h | Potency, µM (titrated, usually from 57.5 µM), usual class: inhibitors | AID 1508646, 2021 | shares compounds with PMP22 txn | hit rate 22% among 690; active means clear falling dose curves in both reporters; inconclusive means both reporters move, but less clearly or upward; inactive means either reporter flat; the % is the FLuc reporter signal
PMP22 prot conf = Cell-based HiBiT reporter assay to measure PMP22 protein expression in S16 Pmp22-HiBiT cells - Confirmatory screen; shares compounds with PMP22 txn; S16 Schwann cells Pmp22-HiBiT, luminescence, 48 h; Potency, µM (series often up to 27.9 µM), usual class: inhibitors; 95 tested, under 10 active; AID 1508647, 2021
Target sequence (P25094 whole entry, looked up): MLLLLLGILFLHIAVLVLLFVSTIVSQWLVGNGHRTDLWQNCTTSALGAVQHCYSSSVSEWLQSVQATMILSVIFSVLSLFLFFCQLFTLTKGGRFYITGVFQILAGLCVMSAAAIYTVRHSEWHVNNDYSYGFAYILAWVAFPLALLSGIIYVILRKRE
Each line names hits and unclear results; the compound was inactive in the other large screens (follow-up assays come after a bar, where shown). An excerpt weighted towards active compounds, which were near 3.2% of everything screened. Unless noted, the call rests on the fitted dose curve; in most records, active means well fitted curve in the direction sought with a large enough effect; inconclusive means small, poorly fitted or top-dose-only effect, or another doubt; inactive means no such curve, though single readings can be large; an effect the other way counts as inactive or inconclusive.

COc1ccccc1NC(=O)Cn1nnc(C(=O)NCc2cccs2)c1N	PMP22 txn 1.21µM | NLuc saturating inactive | NLuc Km counter inactive | FLuc ctr PMP22 inactive | S16 F2sN tox cnf inactive | PMP22 txn cnf inconclusive
O=c1c2c3c(sc2n(Cc2ccccc2F)c(=O)n1-c1ccc(Cl)cc1)CCCC3	PMP22 txn 10µM | NLuc saturating inactive | NLuc Km counter inactive | FLuc ctr PMP22 inactive | S16 F2sN tox cnf inactive | PMP22 txn cnf inconclusive
CCOC(=O)c1c(-c2ccccc2)oc2ccc(N(C(C)=O)S(=O)(=O)c3ccccc3)cc12	none (no result: S16 viability, PMP22 txn)
CCCNc1ncnc2onc(C)c12	S16 viability inconclusive
Cc1ccc(CCNC(=O)c2ccc(Nc3nc4ccccc4n4nnnc34)cc2)cc1	PMP22 txn inconclusive | NLuc saturating inactive | NLuc Km counter inactive | FLuc ctr PMP22 inactive | S16 F2sN tox cnf 24µM | PMP22 txn cnf inconclusive
COc1ccc(Cl)cc1NC(=O)CSC1=Nc2ccccc2C2=NC(CCC(=O)NCc3ccco3)C(=O)N12 (configuration not stated)	S16 viability inconclusive, PMP22 txn 20µM | NLuc saturating inconclusive | NLuc Km counter inconclusive | FLuc ctr PMP22 inactive | S16 F2sN tox cnf inactive | PMP22 txn cnf inconclusive
Cc1ccc(C)n1-c1nnc(N2CCCC(C(=O)NCc3cccc(F)c3)C2)s1 (configuration not stated)	PMP22 txn 15.2µM | NLuc saturating inactive | NLuc Km counter inactive | FLuc ctr PMP22 inactive | S16 F2sN tox cnf inactive | PMP22 txn cnf inconclusive
CCC(=O)Nc1sc2c(c1C(=O)Nc1ccc(OC)cc1)CCC(C(C)(C)C)C2 (configuration not stated)	none
Cc1ccccc1OCCCSc1nc2ccccc2[nH]1	none (no result: S16 viability, PMP22 txn, pS6 MEF inh, p53null 32C kill)
CC(C)NC(=O)c1ccc(-n2c(-c3ccccc3)cc3c2CCCC3)cc1	S16 viability inconclusive, PMP22 txn 14µM, pS6 MEF inh inconclusive | NLuc saturating inactive | NLuc Km counter inactive | FLuc ctr PMP22 inactive | S16 F2sN tox cnf inconclusive | PMP22 txn cnf inactive
O=C(NCc1ccc(F)cc1)c1ccc2c(Cl)c3c(nc2c1)CCCC3	PMP22 txn inconclusive
CN(C)CCNC(=O)c1ccc(-n2c(-c3ccccc3)cc3c2CCCC3)cc1	PMP22 txn 20µM, pS6 MEF inh inconclusive | NLuc saturating inactive | NLuc Km counter inactive | FLuc ctr PMP22 inactive | S16 F2sN tox cnf inconclusive | PMP22 txn cnf inconclusive
CCCCN(CCCC)CCNC(=O)CN1C(=O)CSc2ccc(S(=O)(=O)N3CCCCC3)cc21	PMP22 txn inconclusive
CN1CCN(C(CNS(=O)(=O)c2ccc(Cl)cc2)c2cccnc2)CC1 (configuration not stated)	none (no result: S16 viability, PMP22 txn, pS6 MEF inh)
CCN(CC)c1ccc(-c2nc(-c3ccccn3)no2)cc1[N+](=O)[O-]	PMP22 txn inconclusive
Cc1cccc(NC(=O)c2sc3nc4c(cc3c2N)CCCCCC4)c1C	p53null 39C kill inconclusive, PMP22 txn inconclusive, pS6 MEF inh inconclusive | NLuc saturating inactive | NLuc Km counter inactive | FLuc ctr PMP22 inactive | S16 F2sN tox cnf inactive | PMP22 txn cnf inactive
O=C(Nc1nc2ccc(F)cc2s1)c1nc(S(=O)(=O)Cc2ccccc2F)ncc1Cl	p53null 39C kill inconclusive, S16 viability inconclusive, PMP22 txn 9.46µM, pS6 MEF inh inconclusive, p53null 32C kill inconclusive | NLuc saturating inactive | NLuc Km counter inconclusive | FLuc ctr PMP22 inactive | S16 F2sN tox cnf inconclusive | PMP22 txn cnf 12.9µM
CSc1ncc(C(=O)NCc2ccccc2)c(-c2ccccc2)n1	none
CCCCS(=O)(=O)c1nc(-c2ccc(Br)cc2)cc(-c2ccccc2)c1C#N	S16 viability inconclusive, PMP22 txn 6.78µM, pS6 MEF inh 5.21µM | NLuc saturating inactive | NLuc Km counter inactive | FLuc ctr PMP22 inactive | S16 F2sN tox cnf inactive | PMP22 txn cnf 9.27µM | PMP22 prot conf inactive
COc1ccc(-n2c(SCC(=O)NCc3ccc(Cl)cc3)nc3ccsc3c2=O)cc1	PMP22 txn 16µM | NLuc saturating inactive | NLuc Km counter inactive | FLuc ctr PMP22 inactive | S16 F2sN tox cnf inactive | PMP22 txn cnf inactive
Cn1nc(C(=O)NCc2ccc(Cl)cc2)c2c1-c1ccccc1S(=O)(=O)C2	S16 viability inconclusive, PMP22 txn 15µM | NLuc saturating inactive | NLuc Km counter inactive | FLuc ctr PMP22 inactive | S16 F2sN tox cnf inactive | PMP22 txn cnf inconclusive
CCCNC(=O)c1ccc2c(c1)N=C(CCC)c1ccccc1S2	p53null 39C kill inconclusive, PMP22 txn 10.8µM, pS6 MEF inh inconclusive | NLuc saturating inconclusive | NLuc Km counter 9.68µM | FLuc ctr PMP22 inactive | S16 F2sN tox cnf inactive | PMP22 txn cnf 4.09µM
CC1CCN(S(=O)(=O)c2ccc3ncn(CC(=O)Nc4ccccc4C(F)(F)F)c(=O)c3c2)CC1	PMP22 txn inconclusive (no result: p53null 39C kill, p53null 32C kill) | NLuc saturating inactive | NLuc Km counter inactive | FLuc ctr PMP22 inactive | S16 F2sN tox cnf inactive | PMP22 txn cnf inactive

Bioassay records (PubChem BioAssay)
